Bioassay records deposited in PubChem BioAssay by several laboratories.
Sampled rows, rich in hits. Any-hit rate of the full collection: about 1.5%.
Bcl-xL primary = Bcl-xL (human) inhibition. Q07817. GST-Bcl-xL / FITC-Bim BH3 peptide fluorescence polarization. inhibition, % at 10.9 µM. 320,000 compounds, 0.7% hits;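 active means inhibition above the mean of all tested compounds plus 3 SD, cutoff set per campaign, cut at about 30% in these data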;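 further: inhibitors lower millipolarization by displacing the labeled peptide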
MCL1-BIM inh = inhibitors of human MCL1 binding to BIM-BH3 peptide. Q07820. GST-MCL1 / FITC-Bim-BH3 fluorescence polarization. inhibition, % at 10.9 µM. 320,000 compounds, 0.68% hits. AID 2057;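 active means inhibition above the mean inhibition of all tested compounds plus 3 SD, set per campaign, cut at about 40% in these data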;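 further: higher means more loss of mP so more displacement of Bim peptide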
EBV gp42 block = EBV gp42 inhibition | Fluorescence polarization binding assay, mP read-out | 220,000 compounds, 0.42% hits | inhibition, % (tested at 21.74 µM) | Q1HVG2; in the data active means inhibition above about 50%
Target sequence (Q1HVG2 whole entry, looked up): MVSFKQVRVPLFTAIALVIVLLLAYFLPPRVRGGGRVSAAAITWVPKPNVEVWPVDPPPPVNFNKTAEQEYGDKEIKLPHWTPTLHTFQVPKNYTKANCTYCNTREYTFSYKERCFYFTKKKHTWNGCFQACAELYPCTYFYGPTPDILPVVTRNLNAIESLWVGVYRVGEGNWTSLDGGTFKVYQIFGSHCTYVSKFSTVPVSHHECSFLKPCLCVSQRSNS
GLD-1 RNA inh = GLD-1-TGE RNA interaction inhibition (C. elegans) | Q17339 | purified GLD-1 + fluorescein TGE RNA, fluorescence polarization | inhibition, % at 5.96 µM | 320,000 compounds, 0.44% hits;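 active means percent inhibition above a per-plate cutoff, the plate mean of test compounds plus 3 SD, cut at about 30% in these data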
eLon inh = inhibitors of E. coli Lon protease. AID 602123. 360,000 compounds, 0.42% hits. inhibition, % at 7.94 µM. purified E. coli Lon protease, fluorescence polarization. P0A9M0; in the data active means inhibition above about 13%, passing the limit was not always enough
MEX-5 binding = C. elegans MEX-5 TCR-2 RNA binding activity; Q9XUB2; MEX-5/FITC-TCR2 RNA binding, fluorescence polarization; hits give low values; 300,000 compounds, 0.38% hits; activity score (negative = inhibition of binding), % at 10 µM;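 active means inhibition past about -25% in most replicates, and total fluorescence under double the plate's negative control median, limit read from the data; inconclusive means replicates evenly split on the limit, or fluorescence at least double controls; inactive means too little inhibition in most replicates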
Target sequence (Q9XUB2 whole entry, looked up): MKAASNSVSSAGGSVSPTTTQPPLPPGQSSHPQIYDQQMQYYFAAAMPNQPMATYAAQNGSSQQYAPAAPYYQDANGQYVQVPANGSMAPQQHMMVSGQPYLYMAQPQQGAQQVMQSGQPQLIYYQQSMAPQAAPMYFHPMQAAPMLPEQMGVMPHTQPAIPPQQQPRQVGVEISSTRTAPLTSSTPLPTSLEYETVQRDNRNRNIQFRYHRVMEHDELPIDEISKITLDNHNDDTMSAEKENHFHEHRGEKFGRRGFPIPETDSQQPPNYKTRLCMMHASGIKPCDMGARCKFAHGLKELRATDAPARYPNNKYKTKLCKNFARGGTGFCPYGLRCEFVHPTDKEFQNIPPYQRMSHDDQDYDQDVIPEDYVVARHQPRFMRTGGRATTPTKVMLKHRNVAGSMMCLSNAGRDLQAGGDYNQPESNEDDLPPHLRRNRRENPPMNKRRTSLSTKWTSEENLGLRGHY
Large screens that a line does not name were inactive.

Cc1ccccc1C1=N/C(=C/c2cccs2)C(=O)O1	MEX-5 binding -27
CCC(C)(C)C1CCC2(CC1)NC(=O)N(CC(=O)N(C)Cc1ccc(OC(F)F)cc1)C2=O (centres undefined)	none (no result: EBV gp42 block)
CCOCCCNC(=O)c1cn(CC)c2ccc(S(=O)(=O)N3CCC(C)CC3)cc2c1=O	Bcl-xL primary 37 (no result: EBV gp42 block)
CCc1nnc(NC(=O)c2cc(-c3ccccn3)nc3ccccc23)s1	none
CCCNC(=O)C1(C)CCN(Cc2noc(-c3ccccc3OC)n2)C1 (centres undefined)	none (no result: Bcl-xL primary, MCL1-BIM inh, EBV gp42 block, GLD-1 RNA inh, MEX-5 binding)
Cc1c(Cl)cnc(NC(=O)COC(=O)c2ccncc2)c1Cl	Bcl-xL primary 34 (no result: EBV gp42 block, MEX-5 binding)
COc1cc(C(=O)NC(c2ccccc2)c2ccccc2)cc(OC)c1C	MEX-5 binding -47 (no result: EBV gp42 block)
COC(=O)c1cccc(NC(=O)COC(=O)CSc2nc(C)cc(C)n2)c1	Bcl-xL primary 135
O=C1N=C(N2CCCCC2)S/C1=C/C1=Cc2ccccc2OC1	MEX-5 binding -43
COc1ccc(OC)c(NC(=S)NCc2ccccc2OC)c1	Bcl-xL primary 30
CCc1ccc(NC(=O)/C(C#N)=C/c2cc3ccc(C)cc3nc2N2CCOCC2)cc1	MEX-5 binding -41
COCCN1C[C@@H](CO)O[C@@H](n2cnc3c(NC4CC4)ncnc32)C1	none (no result: Bcl-xL primary, MCL1-BIM inh, EBV gp42 block, GLD-1 RNA inh, MEX-5 binding)
O=C(c1cc(F)ccc1F)C1CCCN(C(=O)CCCN2CCCCC2=O)C1 (centres undefined)	Bcl-xL primary 51
Cc1cccc(NC(=O)COC(=O)c2cccc3c2C(=O)c2ccccc2C3=O)c1C	none
O=C(Cn1cc2c(n1)CCCC2)NCc1ccccn1	EBV gp42 block 53
COc1ccc(C2Nc3cccc4cccc(c34)N2)cc1	none
Cn1cc(/C=C2\SC(=S)N(NC(=O)c3ccccc3)C2=O)c2ccccc21	EBV gp42 block 89
COc1ccc(C=C(c2nc3ccccc3s2)c2nc3ccccc3s2)cc1O	GLD-1 RNA inh 32
COc1ccc(S(=O)(=O)Nc2cc(Sc3ncn[nH]3)c(O)c3ccccc23)cc1	none (no result: Bcl-xL primary, MCL1-BIM inh, GLD-1 RNA inh, eLon inh, MEX-5 binding)
COc1cc(CN2CCCC(C(=O)c3ccccc3SC)C2)cc(OC)c1 (centres undefined)	none
COc1cc(/C=C2\SC(=O)N(Cc3ccc(F)cc3)C2=O)cc([N+](=O)[O-])c1O	EBV gp42 block 58 (no result: Bcl-xL primary, MCL1-BIM inh, GLD-1 RNA inh)
CC(=O)N1CC=C2C(C#N)=C(N)C(C#N)(C#N)C(CCc3ccccc3)C2C1 (centres undefined)	none
CCOC(=O)C1C(c2ccc(O)c(OC)c2)NC(=O)NC1(O)C(F)(F)F (centres undefined)	none (no result: EBV gp42 block)
CCN(CC)c1ccc(NS(=O)(=O)c2ccc(-c3ccc(=O)[nH]n3)o2)c(C)c1	Bcl-xL primary 32 (no result: EBV gp42 block)
Nc1nnc2c(n1)CCCC2	MEX-5 binding -32
CCOC(=O)c1ccc(COC(=O)c2ccc3c(c2)-c2ccccc2C3=O)cc1	none
N=c1c(S(=O)(=O)c2ccc(Cl)cc2)cc2c(=O)n3ccccc3nc2n1CCc1ccccc1	MEX-5 binding -63 (no result: EBV gp42 block)
COc1cccc2c1-c1c(O)cccc1C2=O	Bcl-xL primary 43 (no result: EBV gp42 block)
CCCn1c(SCC(=O)NC2CCC(C)CC2)n[nH]c1=O (centres undefined)	Bcl-xL primary 41, MCL1-BIM inh 48 (no result: EBV gp42 block, MEX-5 binding)
Cc1nc(C(=O)O)sc1C1(C)CC(c2cccc([N+](=O)[O-])c2)=NO1 (centres undefined)	none (no result: EBV gp42 block)
CCSc1nnc(-c2sc3nnc(-c4ccccc4)c(-c4ccccc4)c3c2N)o1	EBV gp42 block 167, MEX-5 binding inconclusive
Cc1c(Cl)cnc(NC(=O)COC(=O)[C@H](C)NC(=O)c2ccccc2)c1Cl	Bcl-xL primary 32, MCL1-BIM inh 46 (no result: EBV gp42 block, MEX-5 binding)
O=C(N/N=C/C=C/c1ccc([N+](=O)[O-])cc1)c1cccs1	MEX-5 binding -72
CCOC(=O)C1CCN(C(=O)c2ccccc2Oc2ccccc2)CC1	none
COc1cccc(/C=N/NC(=O)c2ccc(=O)[nH]n2)c1O	MEX-5 binding -35
CCC1c2ccc(C)n2CCN1C(=O)Nc1cc(Cl)ccc1OC (centres undefined)	Bcl-xL primary 56, MCL1-BIM inh 53, GLD-1 RNA inh 38
CC1=C(C(=O)N(C(C)C)C(C)C)CC(CC(=O)NCCCCc2ccccc2)C(=O)N1CCCN1CCCC1=O (centres undefined)	none (no result: Bcl-xL primary, MCL1-BIM inh, EBV gp42 block, GLD-1 RNA inh, MEX-5 binding)
C=C1CCN(c2ccc(C(=O)NCCC)cc2[N+](=O)[O-])CC1	none (no result: EBV gp42 block)
COc1ccc(Cl)cc1NC(=O)N1CCC(C)CC1	none
CCOC(=O)c1c(N)sc(=S)c2c1CCC2	Bcl-xL primary 37, MCL1-BIM inh 46
Cc1cccc(C)c1NC(=O)CN1C(=O)CCSc2ccc(S(=O)(=O)N3CCCC3)cc21	none (no result: EBV gp42 block)
Cc1ccc(C)c(NC(=O)c2ccc3ccccc3n2)c1	none
O=C(CC[C@H]1O[C@@H](n2ccc(=O)[nH]c2=O)[C@H](O)[C@@H]1O)NCCc1c[nH]c2ccccc12	none (no result: Bcl-xL primary, MCL1-BIM inh, EBV gp42 block, GLD-1 RNA inh, MEX-5 binding)
CCOc1ccc(-c2noc(CCCC(=O)NCC3CCCO3)n2)cc1OC (centres undefined)	none (no result: EBV gp42 block)
Cc1ccc(C(=O)COC(=O)CNC(=O)Cc2ccccc2)cc1	none (no result: EBV gp42 block)
CCN(CC)c1ccc(/C=C(/C#N)c2nc3ccc(C)cc3[nH]2)c(OC(C)C)c1	Bcl-xL primary 42, EBV gp42 block 67
O=C(COC(=O)c1ccccc1O)Nc1ncc(Cl)cc1Cl	Bcl-xL primary 36, MCL1-BIM inh 40
CSC1=NSC2=NC(=O)/C(=C/c3coc4ccccc4c3=O)C(=N)N12	Bcl-xL primary 44, MCL1-BIM inh 52, EBV gp42 block 74 (no result: MEX-5 binding)
N#Cc1cc(C(=O)c2ccccc2O)cn(-c2nccs2)c1=O	Bcl-xL primary 32, EBV gp42 block 51, GLD-1 RNA inh 54, MEX-5 binding inconclusive
COc1ccc(C(=O)c2sc(Nc3ccccc3)c(C(=O)Nc3ccc(OC)c(OC)c3)c2N)cc1	Bcl-xL primary 63
CCOc1ccc(C2C(C#N)=C(N)Oc3cc(C)n(Cc4ccco4)c(=O)c32)cc1OC (centres undefined)	none
Cc1cccc(N=C2NC(=O)/C(=C/C=C/c3ccco3)S2)c1	none
COC(=O)c1sccc1NC(=O)CNC(=O)c1ccccc1	none
C=CCn1ccc(=NC=C(C#N)C#N)c2ccccc21	MEX-5 binding -75
O=C(NCCOc1ccccc1)C1Nc2ccc(OC(F)(F)F)cc2C2C=CCC12 (centres undefined)	none (no result: EBV gp42 block)
CCOC(=O)c1c(N)sc(N)c1C(=O)OCC	none
COc1cccc(/C=c2\s/c(=C\C(=O)C(C)(C)C)[nH]c2=O)c1	none
Cc1ccc(S(=O)(=O)Nc2nc3ccccc3nc2Nc2cccc(S(=O)(=O)N3CCCC3)c2)cc1	Bcl-xL primary 37, EBV gp42 block 56
O=C(Nc1ccc(Oc2ncnc3cc(Cl)ccc23)nc1)c1cccs1	none
